Activity calls are given as the source filed them.

The values that follow come from PubChem BioAssay.

A short description of test [1]: small molecules captured by biotinylated probe aFSTL3 – biochemical, small-molecule microarray, fluorescence 635/667, stem cell growth factor project, primary screen (AID 1064).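 Further: measures binding of the biotinylated anti-FSTL3 antibody to printed compounds.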 The following applies: higher = more signal.
Test [2] can be described thus: binders from COS7 lysate, DM2A8 probe, primary screen, torsin A project, cell lysate, small-molecule microarray, fluorescence 635/667 (AID 1065). The following applies: higher = more signal, COS7 lysate expressing mutant human TOR1A.
Test [3] can be described thus: small molecules captured by biotinylated probe aFGF2 – biochemical, small-molecule microarray, fluorescence 635/667, stem cell growth factor project, primary screen (AID 1067).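 Further: measures binding of biotinylated aFGF2 protein to printed compounds on slides; z-score merges feature fluorescence and signal-to-noise across triplicate slides.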 The following applies: higher = more signal.
Test [4] can be described thus: small molecules captured by biotinylated probe aFGF10 – biochemical, small-molecule microarray, fluorescence 635/667, stem cell growth factor project, primary screen (AID 1071).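 Further: score merges 667 nm spot intensity and signal to noise from triplicate slides.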 The following applies: higher = more signal.
Test [5] has as its target Neurogenic locus notch homolog protein 2 (Homo sapiens) (UniProt Q04721). Put plainly: small molecules binding Notch2 protein – biochemical, small-molecule microarray, 635 nm fluorescence, stem cell growth factors, primary screen (AID 1073). The following applies: higher = more signal.
In test [6] the target is Pro-neuregulin-1, membrane-bound isoform (Homo sapiens) (UniProt Q02297). Put plainly: small molecules binding neuregulin-1 protein – biochemical, small-molecule microarray, fluorescence 635/667, psychiatric disease protein project, primary screen (AID 1075).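 Further: score combines 667 nm spot fluorescence with signal to noise.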 The following applies: NRG1 binding, 635 nm fluorescence, higher = more signal.
Test [7] relates to Neuregulin-1 EGF-like domain. Kind of test: small molecules binding NRG1 EGF domain – biochemical, small-molecule microarray, 635 nm fluorescence, primary screen (AID 1081).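 Further: binding of the protein to compounds printed on small-molecule microarray slides.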 The following applies: higher = more signal.
Test [8] in a line: FRG1 expression reporter modulators in myotubes – cell-based, C2C12 myotubes, firefly/Renilla luciferase, luminescence, FRG1 inhibition for FSHD, primary screen (AID 1084). The following applies: FRG1 promoter luciferase, higher = more signal, called active from +8 up or from −8 down.
Test [9] in a line: small molecules captured by biotinylated probe aFST – biochemical, small-molecule microarray, fluorescence 635/667, stem cell growth factor project, primary screen (AID 1086).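 Further: score merges 667 nm fluorescence with signal-to-noise of each printed compound spot.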 The following applies: higher = more signal.
Test [10] is described as follows: binders of probe aHhip on microarray, primary screen, stem cell growth factor project, biochemical, small-molecule microarray, fluorescence 635/667 (AID 1087).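 Further: score merges spot fluorescence at 667nm with spot signal to noise ratio.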 The following applies: higher = more signal.
Test [11] has as its system PRMT1 (protein arginine N-methyltransferase 1). Kind of test: small molecules binding arginine methyltransferase PRMT1 – biochemical, small-molecule microarray, 635 nm fluorescence, primary screen (AID 1088).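 Further: binding of Prmt1 protein to compounds spotted on small-molecule microarray slides.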 The following applies: higher = more signal.
Test [12] is described as follows: growth effects on S. cerevisiae YJM789 – YJM789 clinical isolate, OD600, 24 h, basal, primary screen (AID 1089).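 Further: growth of clinical yeast isolate S. cerevisiae YJM 789 seeded 1000 cells per well; test concentration not given here.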 The following applies: higher = more signal, called active from +8 up or from −8 down.
Test [13] in a line: S. pombe growth modifiers, basal conditions – strain 972, OD600, 24 h, no modulator, primary screen (AID 1090).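 Further: basal condition with compound alone and no growth modifier present; test concentration not given here.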 The following applies: S. pombe 972 growth, higher = more signal, called active from +8 up or from −8 down.
Test [14] is described as follows: budding yeast growth modifiers under rapamycin – strain BY4716, OD600, 96 h, primary screen (AID 1091). Further: test concentration not given here. The following applies: S. cerevisiae BY4716 + rapamycin, higher = more signal, called active from +8 up or from −8 down.
In test [15] the target is Torsin-1A-interacting protein 2 (Homo sapiens) (UniProt Q8NFQ8). Put plainly: small molecules binding lysate-expressed LULL1 – cell lysate, human LULL1 lysate, 635/667 nm fluorescence, primary screen (AID 1092).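 Further: probe is lysate of COS7 cells overexpressing human LULL1; score merges per-feature 667 nm fluorescence with signal-to-noise.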 The following applies: small-molecule microarray, hLULL1 lysate binding, 635 nm fluorescence; higher = more signal.
Test [16] in a line: optical density change of DRC41 E. coli – strain DRC41, OD650, 24 h, E. coli filamentation project, primary screen (AID 1093).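 Further: MC1000 strain lacking acrAB efflux and sulA so SOS filamentation is blocked; test concentration not given here.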 The following applies: E. coli DRC41 growth, higher = more signal, called active from +8 up or from −8 down.
Test [17] is described as follows: probe aLefty2 binding to arrayed compounds – biochemical, biotinylated probe, 635/667 nm fluorescence, primary screen (AID 1094).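 Further: score merges spot fluorescence near 667 nm with spot signal-to-noise ratio.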 The following applies: small-molecule microarray, higher = more signal.
Test [18] concerns Noggin (protein binding on small-molecule microarray). Kind of test: small molecules binding Noggin protein – biochemical, 635/667 nm fluorescence, primary screen (AID 1095).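 Further: score merges 667 nm feature fluorescence with signal to noise over triplicate slides.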 The following applies: 635 nm fluorescence, higher = more signal.
Test [19] has as its target Neurogenic locus notch homolog protein 3 (Homo sapiens) (UniProt Q9UM47). Kind of test: small molecules binding NOTCH3 protein – biochemical, 635/667 nm fluorescence, primary screen (AID 1096). The following applies: small-molecule microarray, 635 nm fluorescence, higher = more signal.
Test [20] is described as follows: probe aEGFR binding to arrayed compounds – biochemical, biotinylated probe, 635/667 nm fluorescence, primary screen (AID 1097).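 Further: probe is a biotinylated anti-EGFR antibody binding compounds printed on slides; score combines fluorescence near 667 nm and signal to noise of each spot.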 The following applies: small-molecule microarray, higher = more signal.

Chain of Pro-neuregulin-1, membrane-bound isoform (Homo sapiens) (Q02297 whole entry, looked up, the tested form may be a part, canonical isoform): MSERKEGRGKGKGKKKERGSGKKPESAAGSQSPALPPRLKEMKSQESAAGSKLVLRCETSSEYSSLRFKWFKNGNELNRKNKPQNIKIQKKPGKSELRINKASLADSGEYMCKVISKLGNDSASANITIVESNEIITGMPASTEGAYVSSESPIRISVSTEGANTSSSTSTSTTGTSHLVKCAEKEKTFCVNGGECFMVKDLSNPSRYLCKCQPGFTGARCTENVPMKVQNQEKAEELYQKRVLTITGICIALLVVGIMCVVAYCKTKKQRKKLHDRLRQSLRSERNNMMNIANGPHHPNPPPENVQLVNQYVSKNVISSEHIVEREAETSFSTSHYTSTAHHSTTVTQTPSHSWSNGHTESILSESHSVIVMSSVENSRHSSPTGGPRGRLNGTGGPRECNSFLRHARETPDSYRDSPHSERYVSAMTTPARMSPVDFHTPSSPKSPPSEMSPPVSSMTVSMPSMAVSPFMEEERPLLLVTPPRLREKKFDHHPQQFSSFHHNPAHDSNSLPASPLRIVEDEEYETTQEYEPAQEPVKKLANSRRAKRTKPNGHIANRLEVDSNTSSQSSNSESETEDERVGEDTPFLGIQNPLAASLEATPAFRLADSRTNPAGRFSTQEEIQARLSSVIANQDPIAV
Chain of Neurogenic locus notch homolog protein 2 (Homo sapiens) (Q04721 whole entry, looked up, canonical isoform): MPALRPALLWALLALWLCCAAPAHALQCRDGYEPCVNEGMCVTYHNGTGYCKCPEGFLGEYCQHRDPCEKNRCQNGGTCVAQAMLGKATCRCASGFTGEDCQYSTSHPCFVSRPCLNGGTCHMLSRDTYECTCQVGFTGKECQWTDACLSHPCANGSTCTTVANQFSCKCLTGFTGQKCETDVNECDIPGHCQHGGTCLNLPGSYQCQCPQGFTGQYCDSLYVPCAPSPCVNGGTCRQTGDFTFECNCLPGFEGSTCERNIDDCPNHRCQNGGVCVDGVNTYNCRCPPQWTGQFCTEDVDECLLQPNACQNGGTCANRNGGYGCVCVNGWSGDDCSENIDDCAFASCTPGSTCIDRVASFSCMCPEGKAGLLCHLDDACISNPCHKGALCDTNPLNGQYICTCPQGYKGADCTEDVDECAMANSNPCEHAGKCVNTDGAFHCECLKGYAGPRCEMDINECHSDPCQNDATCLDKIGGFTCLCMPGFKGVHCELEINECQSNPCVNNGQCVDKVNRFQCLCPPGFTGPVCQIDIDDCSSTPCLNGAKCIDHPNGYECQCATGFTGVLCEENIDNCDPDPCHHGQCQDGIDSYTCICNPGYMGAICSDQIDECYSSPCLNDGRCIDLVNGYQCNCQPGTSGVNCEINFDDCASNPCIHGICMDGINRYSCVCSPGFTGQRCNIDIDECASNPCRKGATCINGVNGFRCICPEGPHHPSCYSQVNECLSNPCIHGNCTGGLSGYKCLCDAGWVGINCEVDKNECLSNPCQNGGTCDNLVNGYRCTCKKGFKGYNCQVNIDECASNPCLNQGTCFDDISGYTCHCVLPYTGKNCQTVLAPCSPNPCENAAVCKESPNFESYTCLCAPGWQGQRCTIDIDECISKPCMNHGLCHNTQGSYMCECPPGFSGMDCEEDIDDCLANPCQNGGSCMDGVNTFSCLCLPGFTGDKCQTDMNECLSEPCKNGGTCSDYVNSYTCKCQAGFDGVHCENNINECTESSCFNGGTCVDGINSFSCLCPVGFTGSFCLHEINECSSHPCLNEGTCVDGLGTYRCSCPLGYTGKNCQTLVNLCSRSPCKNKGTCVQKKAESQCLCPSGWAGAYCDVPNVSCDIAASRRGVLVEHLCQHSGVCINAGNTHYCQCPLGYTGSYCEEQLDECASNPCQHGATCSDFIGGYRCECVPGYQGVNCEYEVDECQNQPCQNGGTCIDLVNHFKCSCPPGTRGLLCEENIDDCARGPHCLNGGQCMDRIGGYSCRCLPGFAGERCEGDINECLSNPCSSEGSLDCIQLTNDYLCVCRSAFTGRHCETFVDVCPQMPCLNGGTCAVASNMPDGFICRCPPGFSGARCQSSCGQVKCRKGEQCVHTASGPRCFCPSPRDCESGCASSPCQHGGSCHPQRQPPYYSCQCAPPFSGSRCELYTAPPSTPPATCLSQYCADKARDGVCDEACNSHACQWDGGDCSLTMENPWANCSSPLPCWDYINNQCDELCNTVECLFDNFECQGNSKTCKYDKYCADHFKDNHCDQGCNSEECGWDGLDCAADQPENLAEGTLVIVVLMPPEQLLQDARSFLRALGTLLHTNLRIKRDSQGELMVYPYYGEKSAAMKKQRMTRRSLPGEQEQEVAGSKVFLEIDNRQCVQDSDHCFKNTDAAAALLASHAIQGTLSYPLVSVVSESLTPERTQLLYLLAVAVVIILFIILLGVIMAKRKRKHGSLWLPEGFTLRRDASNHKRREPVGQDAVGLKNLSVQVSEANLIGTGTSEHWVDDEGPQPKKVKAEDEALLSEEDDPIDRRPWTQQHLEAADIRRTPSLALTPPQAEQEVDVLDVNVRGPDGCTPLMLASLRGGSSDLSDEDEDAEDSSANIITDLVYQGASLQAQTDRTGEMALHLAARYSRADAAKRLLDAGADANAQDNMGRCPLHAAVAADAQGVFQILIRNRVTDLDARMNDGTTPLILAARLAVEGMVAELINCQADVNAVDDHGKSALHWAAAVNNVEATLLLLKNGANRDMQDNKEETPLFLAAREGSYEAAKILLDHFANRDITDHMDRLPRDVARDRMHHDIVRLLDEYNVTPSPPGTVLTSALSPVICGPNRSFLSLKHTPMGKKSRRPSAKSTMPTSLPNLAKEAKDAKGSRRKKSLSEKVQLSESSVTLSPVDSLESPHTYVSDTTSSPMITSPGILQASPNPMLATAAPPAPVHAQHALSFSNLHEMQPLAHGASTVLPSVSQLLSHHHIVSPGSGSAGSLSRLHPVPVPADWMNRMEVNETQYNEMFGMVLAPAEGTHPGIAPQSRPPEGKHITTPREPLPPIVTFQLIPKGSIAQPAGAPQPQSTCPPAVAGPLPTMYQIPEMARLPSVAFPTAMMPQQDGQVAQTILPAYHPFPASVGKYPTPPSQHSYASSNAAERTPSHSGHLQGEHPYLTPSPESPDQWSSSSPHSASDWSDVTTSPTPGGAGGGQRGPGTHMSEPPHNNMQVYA
Chain of Torsin-1A-interacting protein 2 (Homo sapiens) (Q8NFQ8 whole entry, looked up): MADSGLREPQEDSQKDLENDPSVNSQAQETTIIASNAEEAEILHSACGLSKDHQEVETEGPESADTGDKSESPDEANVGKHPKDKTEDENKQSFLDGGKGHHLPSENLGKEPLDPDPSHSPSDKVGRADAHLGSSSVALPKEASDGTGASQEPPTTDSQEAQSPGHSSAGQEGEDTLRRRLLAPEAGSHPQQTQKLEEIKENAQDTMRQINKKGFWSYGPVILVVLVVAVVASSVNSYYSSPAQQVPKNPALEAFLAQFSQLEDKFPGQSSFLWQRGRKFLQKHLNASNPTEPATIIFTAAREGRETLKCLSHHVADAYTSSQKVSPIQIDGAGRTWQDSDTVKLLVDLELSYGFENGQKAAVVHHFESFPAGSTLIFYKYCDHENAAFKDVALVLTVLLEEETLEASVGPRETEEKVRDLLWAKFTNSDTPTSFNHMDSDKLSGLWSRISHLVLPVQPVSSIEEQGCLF

On to `[N-]=[N+]=NCc1ccccc1[C@H]1OC(c2ccc(OCCCO)cc2)=N[C@@]1(Cc1ccccc1N=[N+]=[N-])C(=O)N1CCOCC1`, for which the composite z-score in test [1] is 0.439; in test [2], -0.154; in [3], 0.156; in [4], 0.383; in test [5] it was 1.55; in test [6], 1.96. Further, the composite z-score is 1.21 in test [7]; 1.07 in [9]; -0.0994 in test [10]; 1.58 in test [11]; 3.36 in test [15]; -0.0133 in test [17]. The composite z-score in test [18] was 0.123; in test [19] it was 1.11; in test [20], -0.0031. In addition, the z-score is -1.31 (inactive) in test [8]; -0.8 (inactive) in [12]; 1.23 (inactive) in [13]; 4.53 (inactive) in test [14]; 0.175 (inactive) in test [16].
`COCCOC(=O)N1C(=O)[C@@]2(c3cc(C#CC4=CCCCC4)ccc31)[C@H](c1ccc(O)cc1)N1[C@H](c3ccccc3)[C@H](c3ccccc3)OC(=O)[C@H]1[C@@H]2C(=O)N1CCc2cc(OC)c(OC)cc2C1`: the composite z-score is -0.253 in [1]; -0.252 in test [2]; -0.0824 in test [3]; 0.142 in test [4]; 0.454 in test [5]; 0.554 in [6]. Moreover, the composite z-score was 1.11 in [7]; 0.0477 in test [9]; -0.0296 in test [10]; 1.15 in test [11]; 2.56 in test [15]; 0.0113 in test [17]. In addition, the composite z-score was 0.286 in test [18], 0.399 in [19] and -0.0065 in test [20]. Moreover, the z-score was 0.237 (inactive) in [8]; 0.793 (inactive) in [12]; 0.244 (inactive) in test [13]; 0.543 (inactive) in test [14]; 0.0512 (inactive) in test [16].
Consider `O=C1OCCC/C=C\[C@H]2OC34C=CCN(Cc5ccccc5)C(=O)[C@H]3N(CCO)C(=O)[C@@H]4C12` (stereo not given in full), for which the composite z-score in test [1] is 0.166; in test [2] it was 1.08; in [3], -0.226; in [4], 0.866; in test [5], 0.479; in [6], 1.79. For the same compound, the composite z-score was 1.53 in test [7]; -0.342 in [9]; -0.0994 in [10]; 0.216 in test [11]; 2.22 in test [15]; 0.235 in test [17]. Also, the composite z-score in [18] is -0.353; in [19], 0.0094; in test [20], 0.0618. Also, the z-score is 0.0936 (inactive) in [8]; -0.27 (inactive) in [12]; -1.72 (inactive) in [13]; -0.462 (inactive) in test [14]; 2.29 (inactive) in test [16].
With `COc1ccc([Si](C)(C)[C@H]2[C@H](CCO)O[C@@]3(C(=O)N(Cc4ccccc4)c4ccc(NC(=O)[C@H](C)O)cc43)[C@@H]2C)cc1`, the composite z-score in [1] is -0.0382; in test [2], 0.394; in test [3], -0.0653; in test [4], 1.12; in [5] it was 0.855; in test [6], 0.638. The composite z-score in test [7] was determined as 1.18; in [9], 0.239; in test [10], 0.126; in test [11], 1.44; in test [15], 2.24; in [17], 0.0092. The composite z-score in test [18] is -0.227; in [19], 0.149; in [20], 0.148. The z-score was -3.18 (inactive) in test [8]; 2.75 (inactive) in test [12]; 0.215 (inactive) in test [13]; 5.82 (inactive) in test [14]; 0.25 (inactive) in [16].
With `COCCOC(=O)N1C(=O)[C@@]2(c3cc(C#CCC(C(=O)OC)C(=O)OC)ccc31)[C@H](c1ccc(O)cc1)N1[C@H](c3ccccc3)[C@H](c3ccccc3)OC(=O)[C@H]1[C@@H]2C(=O)N1CCc2cc(OC)c(OC)cc2C1`, the composite z-score was 0.0804 in [1]; 0.838 in [2]; -0.0538 in test [3]; 0.818 in [4]; 1.21 in test [5]; 1.04 in [6]. Besides, the composite z-score in test [7] is 1.14; in test [9], 0.186; in test [10], 0.224; in test [11], 1.54; in [15], 2.56; in test [17], -0.103. Also, the composite z-score was determined as 1.12 in test [18], 0.8 in test [19] and 0.0353 in test [20]. Also, the z-score was 0.336 (inactive) in test [8]; 0.344 (inactive) in test [12]; -1.01 (inactive) in test [13]; 0.157 (inactive) in [14]; 0.794 (inactive) in [16].
